Measured values published in PubChem BioAssay (Tox21).
Results filed as inconclusive are left out. The source made the active and inactive calls. Calls follow the shape of the dose curve; as a rule, active = well fitted curve in the direction sought with a large enough effect in the repeat runs; inconclusive = weak or mixed curves; inactive = no such curve, though single readings can be large; an effect the other way counts as inactive or inconclusive.

Tests used:
[1] = A CellTox Green Cytotoxicity Assay to monitor cytotoxicity in HEK293 cells - 40 hour (AID 1224871); also: nearly all actives have a fitted effect of over 45% in size; also: potency is read from the fitted curve at half-maximal effect
Summary of the method: (§1)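 Cells (HEK293, 600/well) and dye reagent are dispensed together. After 5 h at 37 C, 23 nL compound is pinned in. Plates stay at 37 C for 40 h with fluorescence read at 0h, 8h, 16h, 24h, 32h and 40h.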

[2] = qHTS RealTime-Glo MT Cell Viability Assay in HEK293 cells - 16 hour (AID 1224872); also: top concentration of the series differs between compounds; nearly all actives have a fitted effect of over 50% in size
Summary of the method: (§2)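 Homogeneous bioluminescent viability format in HEK293 cells (600 cells/well). Following 5 h at 37 C/5% CO2, 23 nL compound was pintooled; the signal was measured repeatedly during 40 h incubation.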

[3] = qHTS RealTime-Glo MT Cell Viability Assay in HepG2 cells - 8 hour (AID 1224873); also: nearly all actives have a fitted effect of over 55% in size
Summary of the method: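 HepG2 cells (600/well) mixed with RealTime-Glo MT reagent, settled 5 h at 37 C/5% CO2 before compound addition. Nonlytic NanoLuc luminescence from viable-cell prosubstrate reduction read repeatedly during 40 h treatment at 37 C.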

[4] = qHTS RealTime-Glo MT Cell Viability Assay in HEK293 cells - 40 hour (AID 1224874); conditions: RealTime-Glo luminescence; max response: active compounds read low; also: nearly all actives have a fitted effect of over 50% in size; also: potency is read from the fitted curve at half-maximal effect
Summary of the method: (§3)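 Real-time viability in HEK293: signal arises when living cells convert a prosubstrate for NanoLuc in the medium, so luminescence tracks viable cell number. Compound (23 nL, DMSO) added 5 h post-seeding; kinetic reads at 0–40 h, 37 C.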

[5] = A CellTox Green Cytotoxicity Assay to monitor cytotoxicity in HEK293 cells - 24 hour (AID 1224875); also: nearly all actives have a fitted effect of over 45% in size; also: potency is read from the fitted curve at half-maximal effect
Summary of the method: as §1

[6] = qHTS RealTime-Glo MT Cell Viability Assay in HepG2 cells - 32 hour (AID 1224877); also: nearly all actives have a fitted effect of over 55% in size
Summary of the method: (§4)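 Cell number in HepG2 cultures estimated from NanoLuc luminescence generated by metabolic reduction of a prosubstrate by living cells. The homogeneous, nonlytic format allowed repeated reads at 0, 8, 16, 24, 32 and 40 h of compound exposure.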

[7] = A CellTox Green Cytotoxicity Assay to monitor cytotoxicity in HepG2 cells - 24 hour (AID 1224878); also: nearly all actives have a fitted effect of over 45% in size
Summary of the method: (§5)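 Cells and non-lytic dye reagent are dispensed together (600 HepG2 cells/well) and incubated 5 h before DMSO compound transfer. Kinetic fluorescence is then recorded in the same wells during 40 h at 37 C.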

[8] = A CellTox Green Cytotoxicity Assay to monitor cytotoxicity in HepG2 cells - 40 hour (AID 1224879); also: nearly all actives have a fitted effect of over 40% in size; also: potency is read from the fitted curve at half-maximal effect
Summary of the method: as §5

[9] = qHTS RealTime-Glo MT Cell Viability Assay in HEK293 cells - 0 hour (AID 1224880); also: top concentration of the series differs between compounds; nearly all actives have a fitted effect of over 45% in size
Summary of the method: as §3

[10] = A CellTox Green Cytotoxicity Assay to monitor cytotoxicity in HEK293 cells - 32 hour (AID 1224881); also: nearly all actives have a fitted effect of over 40% in size; also: potency is read from the fitted curve at half-maximal effect
Summary of the method: as §1

[11] = A CellTox Green Cytotoxicity Assay to monitor cytotoxicity in HepG2 cells - 0 hour (AID 1224882); also: nearly all actives have a fitted effect of over 35% in size
Summary of the method: as §5

[12] = A CellTox Green Cytotoxicity Assay to monitor cytotoxicity in HepG2 cells - 32 hour (AID 1224883); also: nearly all actives have a fitted effect of over 50% in size
Summary of the method: as §5

[13] = A CellTox Green Cytotoxicity Assay to monitor cytotoxicity in HEK293 cells - 8 hour (AID 1224884); also: nearly all actives have a fitted effect of over 35% in size
Summary of the method: as §1

[14] = qHTS RealTime-Glo MT Cell Viability Assay in HepG2 cells - 16 hour (AID 1224885); also: nearly all actives have a fitted effect of over 50% in size
Summary of the method: as §4

[15] = qHTS RealTime-Glo MT Cell Viability Assay in HEK293 cells - 24 hour (AID 1224886)
Summary of the method: as §2

[16] = qHTS RealTime-Glo MT Cell Viability Assay in HEK293 cells - 8 hour (AID 1224887)
Summary of the method: as §3

[17] = A CellTox Green Cytotoxicity Assay to monitor cytotoxicity in HEK293 cells - 16 hour (AID 1224888); also: nearly all actives have a fitted effect of over 35% in size; also: potency is read from the fitted curve at half-maximal effect
Summary of the method: as §1

[18] = qHTS RealTime-Glo MT Cell Viability Assay in HepG2 cells - 0 hour (AID 1224889); also: nearly all actives have a fitted effect of over 50% in size
Summary of the method: as §4

[19] = A CellTox Green Cytotoxicity Assay to monitor cytotoxicity in HepG2 cells - 8 hour (AID 1224890); also: nearly all actives have a fitted effect of over 45% in size
Summary of the method: as §5

[20] = A CellTox Green Cytotoxicity Assay to monitor cytotoxicity in HepG2 cells - 16 hour (AID 1224876); also: nearly all actives have a fitted effect of over 45% in size
Summary of the method: as §5
% is scaled to controls: 0 for no effect and ±100 for the full control effect.

NCCCOCCOCCOCCCN
inactive: Potency [1] | Potency [2] | Potency [3] | max response [4] -18% | Potency [5] | Potency [6] | Potency [7] | Potency [8] | Potency [9] | Potency [10] | Potency [11] | Potency [12] | Potency [13] | Potency [14] | Potency [15] | Potency [16] | Potency [17] | Potency [18] | Potency [19]

CC(C)(C)C1CCCCC1O (stereo unspecified)
inactive: Potency [1] | Potency [2] | Potency [3] | max response [4] 0.612% | Potency [5] | Potency [6] | Potency [9] | Potency [10] | Potency [11] | Potency [13] | Potency [15] | Potency [16] | Potency [17] | Potency [18] | Potency [19]

CCCCC(CC)(CO)CO
inactive: Potency [1] | Potency [2] | Potency [3] | max response [4] -0.853% | Potency [5] | Potency [6] | Potency [8] | Potency [9] | Potency [10] | Potency [11] | Potency [12] | Potency [14] | Potency [15] | Potency [17] | Potency [18] | Potency [19]

Cn1c(=O)c2c(ncn2CC(O)CO)n(C)c1=O (stereo unspecified)
inactive: Potency [1] | Potency [2] | Potency [3] | max response [4] 2.79% | Potency [5] | Potency [6] | Potency [8] | Potency [9] | Potency [10] | Potency [11] | Potency [13] | Potency [14] | Potency [15] | Potency [16] | Potency [17] | Potency [18]

CC[C@@H]1C[C@H](N(Cc2cc(C(F)(F)F)cc(C(F)(F)F)c2)C(C)=O)c2cc(C(F)(F)F)ccc2N1C(=O)OC(C)C
inactive: Potency [1] | Potency [2] | Potency [3] | max response [4] -22.8% | Potency [5] | Potency [6] | Potency [8] | Potency [9] | Potency [10] | Potency [11] | Potency [12] | Potency [13] | Potency [14] | Potency [16] | Potency [17] | Potency [18] | Potency [19]

CC(=O)O[C@@H]1C(=O)O[C@@H]2[C@H]1OC(=O)[C@@H]2OC(C)=O
inactive: Potency [1] | Potency [2] | Potency [3] | max response [4] -24.6% | Potency [5] | Potency [6] | Potency [7] | Potency [9] | Potency [10] | Potency [11] | Potency [13] | Potency [14] | Potency [15] | Potency [16] | Potency [17] | Potency [18] | Potency [19]
active: Potency [8] 26.8 µM

CCCCCCCCCCCCCCCBr
inactive: Potency [1] | Potency [2] | Potency [3] | max response [4] -1.7% | Potency [5] | Potency [6] | Potency [7] | Potency [8] | Potency [9] | Potency [10] | Potency [11] | Potency [12] | Potency [13] | Potency [14] | Potency [15] | Potency [16] | Potency [17] | Potency [18] | Potency [19]

CCOC(=S)SSC(=S)OCC
inactive: Potency [1] | Potency [2] | Potency [3] | max response [4] 1.68% | Potency [5] | Potency [6] | Potency [7] | Potency [8] | Potency [10] | Potency [11] | Potency [12] | Potency [14] | Potency [15] | Potency [16] | Potency [17] | Potency [18] | Potency [19]

FC(F)(F)C(F)(F)C(F)(F)C(F)(F)C(F)(F)C(F)(F)CCI
inactive: Potency [1] | Potency [2] | Potency [3] | max response [4] -0.265% | Potency [5] | Potency [6] | Potency [7] | Potency [8] | Potency [9] | Potency [10] | Potency [11] | Potency [12] | Potency [13] | Potency [14] | Potency [15] | Potency [16] | Potency [17] | Potency [18] | Potency [19]

O=C(O)/C=C/c1cnc[nH]1
inactive: Potency [1] | Potency [2] | Potency [3] | max response [4] -5.16% | Potency [5] | Potency [6] | Potency [7] | Potency [8] | Potency [9] | Potency [10] | Potency [11] | Potency [12] | Potency [14] | Potency [15] | Potency [17] | Potency [18] | Potency [19]

CC(=O)/C(C)=C/C1C(C)=CCCC1(C)C (stereo unspecified)
inactive: Potency [2] | Potency [3] | max response [4] -10.3% | Potency [9] | Potency [11] | Potency [13] | Potency [14] | Potency [15] | Potency [16] | Potency [18] | Potency [19]
active: Potency [1] 17.4 µM | Potency [5] 17.4 µM | Potency [10] 17.4 µM | Potency [17] 15.5 µM

CC(=O)N(O)CCCCCNC(=O)CCC(=O)N(O)CCCCCNC(=O)CCC(=O)N(O)CCCCCN
inactive: Potency [1] | Potency [2] | Potency [3] | Potency [20] | Potency [6] | Potency [7] | Potency [8] | Potency [9] | Potency [10] | Potency [11] | Potency [12] | Potency [13] | Potency [14] | Potency [16] | Potency [17] | Potency [18] | Potency [19]
active: Potency [4] 21.3 µM

O=c1c2ccccc2nnn1CCl
inactive: Potency [1] | Potency [2] | Potency [3] | max response [4] 10.3% | Potency [20] | Potency [6] | Potency [7] | Potency [8] | Potency [9] | Potency [10] | Potency [11] | Potency [12] | Potency [13] | Potency [14] | Potency [15] | Potency [16] | Potency [17] | Potency [18] | Potency [19]

Cl/C(=C\n1cncn1)c1ccc(Cl)cc1Cl
inactive: Potency [1] | Potency [2] | Potency [3] | max response [4] -23.8% | Potency [5] | Potency [6] | Potency [7] | Potency [8] | Potency [9] | Potency [10] | Potency [11] | Potency [12] | Potency [13] | Potency [14] | Potency [15] | Potency [16] | Potency [17] | Potency [18] | Potency [19]

CCCCOC(=O)c1ccccc1C(=O)OCC(CC)CCCC (stereo unspecified)
inactive: Potency [1] | Potency [2] | Potency [3] | max response [4] -10% | Potency [20] | Potency [6] | Potency [7] | Potency [8] | Potency [9] | Potency [10] | Potency [11] | Potency [12] | Potency [13] | Potency [14] | Potency [15] | Potency [16] | Potency [17] | Potency [18] | Potency [19]

O=C(CC(=O)c1ccccc1)c1ccccc1
inactive: Potency [1] | Potency [2] | max response [4] -4.39% | Potency [5] | Potency [20] | Potency [6] | Potency [7] | Potency [8] | Potency [10] | Potency [11] | Potency [12] | Potency [13] | Potency [14] | Potency [15] | Potency [16] | Potency [17] | Potency [18] | Potency [19]

O=CNc1ccccc1
inactive: Potency [1] | Potency [2] | Potency [3] | max response [4] -8.05% | Potency [20] | Potency [7] | Potency [8] | Potency [9] | Potency [10] | Potency [11] | Potency [12] | Potency [13] | Potency [14] | Potency [15] | Potency [16] | Potency [17] | Potency [18] | Potency [19]

CN(C)CCCOc1nn(Cc2ccccc2)c2ccccc12
inactive: Potency [1] | Potency [2] | Potency [3] | Potency [5] | Potency [6] | Potency [10] | Potency [11] | Potency [13] | Potency [14] | Potency [16] | Potency [17] | Potency [18]
